aSyn 5UTR act: Activators via SNCA 5'UTR binding, MLPCN. activity score, % (tested at 7.5 µM), hits read low. 300,000 compounds, 7.1% hits. alpha-synuclein 5'UTR reporter, activators screen. AID 1814; in the data active means activity score below about -60%
Numbers without * were called inactive. Not all results are given here.

SMILES	aSyn 5UTR act
O=C(Nc1nc2ccc(Cl)cc2s1)c1ccc(Br)o1	-237*
Oc1ccc(CN2CCc3ccccc3C2)c2cccnc12	103
CN(C(=O)C1CCOC1)c1nnc(-c2ccccn2)s1 (stereo not given)	-67*
CN1CCCC1CCNc1ccc2sc3ccccc3c(=O)c2c1 (stereo not given)	-114*
Cc1occc1C(=O)N=Nc1c(O)[nH]c2ccc(Br)cc12	-237*
CCCC(=O)n1nc(-c2ccc(C)cc2)nc1NCc1ccco1	-88*
CCCC(=O)Nc1nc(-c2ccccc2)ns1	-152*
CN(C)CCN(C(=O)c1cc(Cl)sc1Cl)c1nc2ccc(F)cc2s1	-94*
COc1ccccc1CNC(=O)CSc1ccsc1[N+](=O)[O-]	-114*
CCCC[n+]1c(-c2ccc(Cl)cc2Cl)csc1Nc1ccccc1	-128*
CC(C)(O)C#Cc1ccc(C(=O)Nc2ccc3c(c2)OCO3)s1	-143*
COc1cc(/C=C/[N+](=O)[O-])ccc1OC(=O)c1cc2ccccc2oc1=O	-102*
CC(=O)Nc1ccc(Nc2nc(-c3sc(C)nc3C)cs2)cc1	-77*
COc1ccc(C(=O)CCc2ccccc2)c(O)c1	-107*
N=c1n(Cc2ccccc2)c2ccccc2n1CC(O)COc1ccc(Cl)cc1Cl (stereo not given)	90
N/C(=N\OC(=O)CSc1ccccc1)c1ccncc1	-91*
Nc1cccc(-c2cn3cc(C(F)(F)F)cc(Cl)c3n2)c1	-100*
O=C(c1ccc(COc2ccccc2[N+](=O)[O-])o1)N1CCCCCC1	-80*
O=C(Nc1nnc(-c2ccccc2)s1)c1ccc(F)cc1	-89*
N#Cc1nc(COc2cccc(Cl)c2)oc1NCc1ccco1	-105*
Cc1cccc(NC(=O)c2ccc(Cl)c(S(=O)(=O)N3CCCCC3)c2)n1	-79*
Cc1ccc(NC(=O)Nc2cnccn2)cc1Cl	-74*
Cc1ccc(C(=O)/C=C2\NCC(C)NC2=O)cc1 (stereo not given)	59
O=C(Oc1ccc(-c2cnc3ccccc3n2)cc1)c1ccco1	-81*
CC(=O)Nc1cccc(Oc2ccc(-c3noc(C)n3)cc2)c1	-194*
SMILES	aSyn 5UTR act
O=C(C[n+]1ccc(C(=O)N/N=C/c2ccc(OCc3ccccc3)cc2)cc1)c1ccccc1	-138*
c1ccc(CCNc2ncnc3nc[nH]c23)cc1	-113*
CC(C)(C)C(=O)O/N=C(\N)c1ccc(-c2csnn2)cc1	-131*
Cc1occc1C(=O)Nc1nnc(-c2cccs2)s1	-351*
CC1(C)CC(/C=C/c2ccccc2)=Nc2ccccc2N1	-155*
Cc1ccc(NC(=O)c2cc3nc(C)cc(C)n3n2)cc1	-82*
c1ccc(Nc2nc(NCc3ccco3)c3ccccc3n2)cc1	-67*
c1ccc(-c2cc3c(ccc4nonc43)nn2)cc1	-96*
Cc1c(C(=O)Nc2ccccc2F)sc2nc3n(c(=O)c12)CCC3	-111*
O=C(Nc1ccc(Br)cn1)c1ccc(Cl)s1	-167*
CCCCN1CC(O)=C(c2nc3ccccc3[nH]2)C1=N	-107*
COc1ccc(C(=O)Nc2ccc3c(c2)nc2n3CCSC2)cc1	-67*
Nc1ccc2oc(=O)c3ccccc3c2c1	-174*
O=C(Nc1ccc(OC(F)(F)F)cc1)c1ccc2nccnc2c1	-112*
COc1cccc(C(=O)NC(=S)Nc2ccc(N(C)C)cc2)c1	-185*
CN(C)c1ccc(NC(=O)CCCc2ccccc2)cc1	-120*
N/C(=N\OC(=O)CC1CCCCC1)c1ccc(Br)cc1	-83*
Cc1ccccc1/C=N/Nc1nc2ccccc2c(=O)n1O	-129*
CCOCCCn1c(SCc2nc3ccccc3s2)nc2ccccc2c1=O	-78*
COc1ccccc1C(=O)Nc1ccc2c(C)cc(=O)oc2c1	-154*
Cn1cnc2cc(NCc3ccccc3Cl)ccc21	-92*
Cn1c(/C(C#N)=C(\O)c2ccc([N+](=O)[O-])s2)nc2ccccc21	-115*
CC(=O)Nc1cc2nn(-c3ccccc3)nc2cc1Cl	-123*
CC(/C=C/c1ccccc1F)=N\NC(=O)C(C)C	-78*
CC(C)(C)C(=O)NC(=S)Nc1ccc(F)cc1	-84*
SMILES	aSyn 5UTR act
CCCc1cc(C(=O)Nc2ccc(OC)cc2[N+](=O)[O-])cs1	-100*
Cc1ccc(-n2nc3cc(C)c(NC(=S)NC(=O)/C=C/c4ccco4)cc3n2)cc1	-257*
CCCc1cnc(N2CCN(C(=S)NC)CC2)nc1	-111*
O=C(Nc1nnc(-c2ccc(Cl)cc2)o1)C1CCCCC1	-80*
Cc1ccc(N=C2N=C(N)c3ccccc32)cc1C	-78*
CC(=O)c1cc(C#N)c(SCc2ccccn2)nc1C	-114*
Cc1ccc(OCC(=O)Nc2sc3c(c2C#N)CCC3)cc1	-99*
Nc1nc(NCCOCCO)nc(NC2CCCCC2)c1[N+](=O)[O-]	68
COc1cccc(-c2nc(-c3ccc(NC(=O)c4cccnc4)cc3)no2)c1	-106*
